Sampled rows, rich in hits. Any-hit rate of the full collection: about 21%.
NS1 function inh = blocks influenza NS1 protein function; 0.4% of 270,000 active; AID 2326; Potency, µM (top dose mostly 46.1 µM), without a hit: at the highest dose activity, positive = more growth; calls by dose curve; note: potency is the fitted concentration of half-maximal effect; actives are rising curves; nearly all actives have a fitted effect of over 50% in size
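OD600 was taken as the measure of yeast growth restored by compound in an NS1-expressing S. cerevisiae strain. Cells had been washed out of glucose medium and diluted 1:100 into galactose -URA medium, pH 6.0.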
Pf growth 96h = inhibits malaria parasite growth, 96 h | 6.9% of 320,000 active | P. falciparum luciferase reporter growth, 96 h | AID 504834 | Potency, µM (series often up to 28.7 µM), without a hit: top-dose activity change, negative = inhibition, hits mostly inhibitors; note: potency is the fitted concentration of half-maximal effect; % is set by controls: 0 for no effect and ±100 for the full control effect
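Two parasite generations (96 h, 37 C, 5% CO2) of compound exposure in infected erythrocytes (0.05% parasitemia, 2% hematocrit). Luciferase-reporter P. falciparum; decreased luminescence indicates inhibited growth, aimed at apicoplast-acting delayed death.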
Pf growth 48h = inhibits P. falciparum growth in the first generation, 48 h | 5.9% of 310,000 active | Potency, µM (titrated, usually from 28.7 µM), inactives show top-dose activity change, negative = inhibition, most hits filed as inhibitors | P. falciparum luciferase growth in erythrocytes, 48 h; note: potency is the fitted concentration of half-maximal effect; % is set by controls: 0 for no effect and ±100 for the full control effect
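Erythrocytes infected with P. falciparum carrying an integrated firefly luciferase reporter (2% hematocrit, 0.1% parasitemia final) were exposed to compounds in RPMI 1640 with 0.5% Albumax at 37 C, 5% CO2. Growth inhibition was scored as reduced luminescence.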
Shiga inhibitor = inhibitors of Shiga toxin in Vero cells; Vero cells, Shiga toxin protein synthesis inhibition reporter; inhibition, % at 38.7 µM; 9.2% of 290,000 active; AID 2315; in the data active = inhibition mostly above about 28%, no sharp cut-off; inactive = mostly below about 43%; note: 0% is about no effect
CHX counter = counter-screen hit for Shiga toxin inhibitors, cycloheximide; cell reporter, cycloheximide protein synthesis inhibition counterscreen; AID 2314; 12% of 300,000 active; max response, %; in the data active = max response mostly above about 13%, no sharp cut-off; inactive = mostly below about 14%; note: read at 38.3 µM for the half of the compounds with a filed dose; 0% is about no effect
* hit, by the source's call; ? = inconclusive; . = no result given; [ ] = another dose, or the depositor's remark. Unless noted, calls come from the whole dose curve; as a rule, active = well fitted inhibition curve with a large enough effect; inconclusive = small, poorly fitted or top-dose-only effect, or another doubt; inactive = no such curve, though single readings can be large or run the other way.

SMILES | NS1 function inh | Pf growth 96h | Pf growth 48h | Shiga inhibitor | CHX counter
Cc1ccc(OCC(=O)NC(=S)Nc2ccc(S(=O)(=O)Nc3cc(C)on3)cc2)c(Br)c1 | 2.5% | -13.2% | ? | -10.0 | -3.6
Cc1ccnc(NS(=O)(=O)c2ccc(NC(=O)c3ccc([N+](=O)[O-])s3)cc2)n1 | -7.4% | 11.7µM* | 4.15µM* | 7.4 | -2.2
COc1ccc(OCC(=O)N2CCN(C(=O)c3ccc([N+](=O)[O-])cc3)CC2)cc1 | -1.3% | -5.4% | 14.7% | 27.0 | 4.6
COc1ccc(C(=O)NCCCc2nc3ccccc3n2Cc2cc(C)ccc2C)cc1OC | -24.0% | 10.4µM* | 11.7µM* | 12.5 | -2.6
CCC(C)(C)NC(=O)C(c1ccc(F)cc1)N(Cc1cccc(OC)c1)C(=O)c1cnccn1 (stereo unspecified) | 3.7% | -6.6% | ? | 6.2 | -6.2
COc1cc(C(=O)NNc2nc3cc4c(cc3s2)OCO4)cc(OC)c1OC | -4.9% | 12.7% | -17.6% | -12.7 | -2.3
Clc1ccc(-c2c[n+](Cc3ccc(Cl)cc3Cl)c3n2CCCCC3)cc1 | -0.1% | 0.165µM* | 1.65µM* | 0.6 | -0.7
COC(=O)c1ccc(NC(=O)c2ccc(NC(=O)c3ccco3)cc2)cc1 | 7.3% | -7.1% | ? | -14.0 | -1.5
O=C(CN1C(=O)S/C(=C\C=C\c2ccccc2)C1=O)Nc1ccc(C(=O)O)cc1 | 0.4% | -10.8% | -3.1% | 14.3 | 5.4
COc1ccc(-c2noc(-c3ccccc3C(=O)Nc3cccnc3)n2)cc1OC | -32.9% | . | 10.4µM* | -0.1 | 6.9
CCOc1ccc(S(=O)(=O)n2ccnc2C)cc1 | ? | 11.7µM* | -6.9% | -3.0 | -2.3
COc1ccc(C(CCNCc2ccc(OC(C)C)cc2)c2ccccc2OC)cc1 (stereo unspecified) | 3.9% | 11.7µM* | 11.7µM* | -3.9 | -5.1
Cc1ccccc1C(=O)N1CCN(c2ccc([N+](=O)[O-])c(NCc3ccco3)c2)CC1 | 11.3% | ? | 13.1µM* | 2.9 | -1.4
Nc1ccc2nc(N3CCOCC3)sc2c1 | . | 212.9% | 247.5% | 139.8* | 41.4*
O=c1oc(-c2cccs2)nc2c1cnn2-c1ccccc1 | -4.9% | -28.4% | . | -17.8 | -1.8
Cc1ccc(C(=O)Nc2nnc(-c3ccco3)o2)cc1 | -1.5% | ? | 88.8% | 18.1 | 43.8*
FC(F)(F)c1cccc(N2CCN(Cc3cccnc3)CC2)c1 | 2.0% | 4.65µM* | ? | 16.2 | -3.6
CCOC(=O)c1c(C)[nH]c(C)c1S(=O)(=O)NCc1cc(C)ccc1C | 9.4% | 13.1% | -2.0% | -2.4 | 2.4
O=c1[nH]c(CCl)nc2cc(-c3ccc(F)cc3)sc12 | -55.3% | ? | ? | 56.4 | 10.8
CCOc1cc(CNC(C)C(O)c2ccccc2)cc(Cl)c1OCC (stereo unspecified) | 5.7% | ? | 1.47µM* | 2.0 | -1.7
N#Cc1ccc(-n2c(-c3ccccc3)nnc2-c2ccccc2)cc1C#N | ? | 0.0% | ? | 36.8 | 30.0*
COc1ccc(N2CCN(C(=O)C(=O)c3cn(CC(=O)N4CCOCC4)c4ccccc34)CC2)cc1 | -16.5% | 0.3% | 10.5% | 3.2 | -3.2
COc1ccc(S(=O)(=O)NNC(=O)c2ccc(-n3c(C)ccc3C)cc2)cc1 | 0.3% | ? | ? | -14.1 | 0.6
CCc1ccc(NC(=O)CCNC(=O)N2C[C@H]3C[C@@H](C2)c2cccc(=O)n2C3)cc1 | -6.2% | 3.5% | 9.8% | 30.6* | 27.2*
CSc1ccc(C(=O)C2CCCN(C(=O)CCCn3cncn3)C2)cc1 (stereo unspecified) | ? | ? | -1.4% | 38.2 | 10.9*
SMILES | NS1 function inh | Pf growth 96h | Pf growth 48h | Shiga inhibitor | CHX counter
CC(=O)c1cccc(S(=O)(=O)N2CCC(c3nc4ccccc4[nH]3)CC2)c1 | -9.2% | 7.0% | -3.3% | -4.8 | -1.1
COc1ccc(N(CC(=O)NN=C2CCN(C)CC2)S(=O)(=O)c2ccccc2)c(OC)c1 | 22.5% | 9.5% | -1.8% | -5.9 | 9.7
CC(CN1CCCC1)OC(=O)c1ccc(Cl)cc1 (stereo unspecified) | 12.5% | 5.0% | 3.8% | -5.2 | 12.5
O=C(N1CCN(c2ccccn2)CC1)N1c2ccccc2Sc2ccccc21 | -117.5% | . | ? | -5.8 | 0.1
Cc1cccc(Nc2ncnc3onc(-c4cccc(Cl)c4)c23)c1C | -52.1% | 9.28µM* | ? | 12.0 | 8.2*
CC1CCCN(C2=C(NS(=O)(=O)c3ccc(Cl)cc3)C(=O)c3ccccc3C2=O)C1 (stereo unspecified) | 6.1% | 11.7µM* | ? | 40.1* | 22.2*
c1coc(-c2nnc(-c3ccc4c(c3)OCO4)o2)c1 | -23.6% | 144.7% | . | 51.7* | 21.7*
O=C(NCc1cc(Br)cc(Br)c1OC(=O)c1ccccc1[N+](=O)[O-])c1ccccc1 | ? | 5.22µM* | 4.5% | 8.0 | -0.6
O=C(O)COc1ccc(F)cc1Br | 3.4% | 0.0% | 35.5% | -3.7 | 1.4
COc1ccc(CN(C)CC(=O)Nc2cc(OC)c([N+](=O)[O-])cc2C)c(OC)c1 | -5.9% | ? | ? | -4.6 | -4.1
CCN1CCc2nc(NC(=O)c3ccc4c(c3)OCCO4)sc2C1 | 4.2% | 96.1% | 140.4% | 97.9* | 32.9*
Cc1sc2nc(CSc3ccccc3)nc(NCCN(C)C)c2c1C | -1.8% | 5.86µM* | ? | -3.9 | -2.0
Cc1ccc(S(N)(=O)=O)cc1NC(=O)c1ccc2c3c(cccc13)CC2 | 18.8% | ? | -15.2% | -7.5 | 4.7
COc1ccc(NC(=O)CO/N=C(\C)c2cccs2)cc1 | . | 17.2% | -17.2% | -6.2 | 12.6
O=C(Nc1ccc(Br)cn1)c1cccc2c1-c1ccccc1C2=O | . | 2.1% | -4.1% | -7.7 | -5.6
Cc1ccc(CNc2ncnc3ccc(-c4c(C)noc4C)cc23)cc1 | . | . | . | 25.2 | 12.5
Oc1ccc(CNCc2ccc3c(c2)OCO3)c2cccnc12 | . | ? | 8.28µM* | . | .
O=C(COc1ccccc1)NC1=NCCS1 | -5.5% | 274.8% | . | 95.1* | 41.0*
COc1ccccc1CCC(=O)Oc1ccccc1C#N | 3.5% | -21.5% | 11.8% | -16.7 | -3.3
CC1=C(C#N)CCC(=O)N1Cc1ccc(C)cc1 | -3.4% | 88.2% | 7.8% | -36.3 | -2.4
CN(C)C(=O)c1ccc(NC(=O)COc2ccc([N+](=O)[O-])cc2)cc1 | 3.0% | ? | -5.4% | -13.4 | -1.2
COc1ccccc1C(=O)NC(=S)/C=C1/N(C)c2ccccc2C1(C)C | 12.3% | ? | ? | 44.0 | 14.0*
CCCCCCN=CC1=C(O)CC(C)(C)CC1=O | -8.2% | -4.6% | -2.1% | -1.5 | 1.6
CCOC(=O)c1c(C)c(-c2ccccc2)n(CC(=O)NCCC(C)C)c1C | 2.3% | ? | ? | -2.4 | -1.4
O=C(Cn1ccc2cc(S(=O)(=O)N3CCCC3)ccc21)NCCc1ccccc1 | 7.0% | ? | ? | 18.9 | 5.7
CCCCCCSc1cc(-c2nc3cc(C)ccn3c2NCCCC)ccc1OC | . | ? | 9.28µM* | . | .
COc1ccc(C(=O)Nc2ccc(S(=O)(=O)Nc3onc(C)c3C)cc2)cc1 | -32.9% | ? | 20.4% | 44.0 | -1.3
CCCCCCSc1cccc(-c2nc3ccc(C)cn3c2NCc2ccccc2)c1 | . | 11.7µM* | ? | . | .
O=C(Nc1ccccc1-c1nc2ccccc2s1)c1cccnc1Cl | 1.0% | 20.0% | 12.2% | 26.6 | -1.8
CCC(=O)Nc1nnc(-c2ccco2)o1 | 0.4% | 10.7% | . | -9.1 | -5.1

Screening results as filed in PubChem BioAssay.
